In PubChem BioAssay (NCATS):
Inconclusive results are not listed. Entries that show only a call come without a potency. Activity calls are given as the source filed them. Calls come from the whole dose curve; as a rule, active = well fitted curve in the direction sought with a large enough effect; inconclusive = small, poorly fitted or top-dose-only effect, or another doubt; inactive = no such curve, though single readings can be large; an effect the other way counts as inactive or inconclusive.

What was measured:
[1] = Cell Viability - LYMP2-004 (AID 966); note: nearly all actives have a fitted effect of over 65% in size
In short: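 Luminescent ATP read-out (CellTiter-Glo, 30 min RT) after 24 hr compound exposure at 37 C; 2500 lymphoblastoid cells/well, complete medium. Decrease in ATP = cytotoxicity; AC50 from standard Hill model.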

[2] = Cell Viability - LYMP2-005 (AID 967); note: series mostly up to about 92 µM
In short: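 qHTS viability screen in LYMP2-005 cells: 24 h at 37 C with compound, ATP luminescence via CellTiter-Glo, AC50 from Hill curves.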

[3] = Cell Viability - LYMP2-009 (AID 968); note: series mostly up to about 92 µM; nearly all actives have a fitted effect of over 55% in size
[4] = Cell Viability - LYMP2-011 (AID 969);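 note: cells exposed to compound for 24 hours; nearly all actives have a fitted effect of over 60% in size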
In short: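 Luminescent ATP read-out (CellTiter-Glo, 30 min RT) after 24 hr compound exposure at 37 C in human lymphoblastoid cells, 2500 cells/well. Decreasing ATP indicates cytotoxicity; AC50 from standard Hill fit.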

[5] = Cell Viability - LYMP2-013 (AID 970); note: series mostly up to about 92 µM; nearly all actives have a fitted effect of over 55% in size
In short: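 CellTiter-Glo luminescence (cellular ATP) read after 30 min at RT. Cells: human lymphoblastoid line, 2500/well, 24 hr compound exposure at 37 C. Tetraoctylammonium bromide positive control; AC50 via standard Hill fit of qHTS titrations.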

[6] = Cell Viability - LYMP2-015 (AID 971); note: nearly all actives have a fitted effect of over 55% in size
In short: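 qHTS cytotoxicity: 2500 cells/well, 5 hr 37 C, compound 24 hr 37 C, CellTiter-Glo 30 min RT, luminescence. Loss of ATP = toxicity; AC50 via standard Hill fit.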

[7] = Cell Viability - LYMP2-017 (AID 972);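 note: series mostly up to about 92 µM; cells exposed to compound for 24 hours at 37 °C; nearly all actives have a fitted effect of over 55% in size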
In short: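 Luminescent ATP read-out (CellTiter-Glo, 30 min RT) reports viable cell number. Cells: human lymphoblastoid line, 2500 per well, 5 hr preincubation, 24 hr compound exposure at 37 C. AC50 is derived from qHTS concentration-response data using the standard Hill model.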

[8] = Cell Viability - LYMP2-019 (AID 973); note: nearly all actives have a fitted effect of over 55% in size
In short: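 qHTS, 1536-well; 2500 cells/well; 5 hr pre-incubation, 24 hr compound exposure, 37 C; CellTiter-Glo added, 30 min RT; luminescence read; AC50 via standard Hill equation.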

[9] = Cell Viability - LYMP2-021 (AID 974)
In short: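 ATP luminescence (CellTiter-Glo, 30 min RT) after 24 h compound exposure at 37 C; 2500 human lymphoblastoid cells/well, 5 h settle beforehand. Cytotoxicity = concentration-dependent ATP drop, AC50 by Hill fit.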

[10] = Cell Viability - LYMP2-023 (AID 975)
In short: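 CellTiter-Glo luminescence after 30 min at room temperature; decrease in intracellular ATP reflects toxicity. Cells: human lymphoblastoid line, 2500/well, 24 hr compound exposure at 37 C. AC50 fitted to standard Hill equation from concentration-response.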

[11] = Cell Viability - LYMP2-025 (AID 976); note: series mostly up to about 92 µM
In short: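 CellTiter-Glo luminescence (cellular ATP) after 24 h compound exposure at 37 C; LYMP2-025 human lymphoblastoid cells, 2500/well, complete medium. Tetraoctylammonium bromide positive control. AC50 by Hill equation fit of qHTS concentration-response.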

[12] = Cell Viability - LYMP2-002 (AID 977); note: series mostly up to about 92 µM
In short: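 In this qHTS viability screen, 2500 human lymphoblastoid cells per well receive compound for 24 hr at 37 C, and luciferase-based ATP luminescence gives the viability signal. Tetraoctylammonium bromide serves as positive control.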

[13] = Cell Viability - LYMP2-006 (AID 978);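 note: series mostly up to about 92 µM; cells exposed to compound for 24 hours; nearly all actives have a fitted effect of over 60% in size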
In short: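 Concentration-dependent loss of intracellular ATP in a human lymphoblastoid line after 24 hr treatment at 37 C was measured by CellTiter-Glo luminescence, with AC50 values obtained from standard Hill-equation modelling.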

[14] = Cell Viability - LYMP2-007 (AID 979);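 note: cells exposed to compound for 24 h before reading; nearly all actives have a fitted effect of over 60% in size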
In short: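 qHTS cytotoxicity: 2500 cells/well, 5 hr 37 C settle, compound 24 hr 37 C, CellTiter-Glo 30 min RT, luminescence. Decrease in ATP = toxicity. AC50 by standard Hill equation; tetraoctylammonium bromide positive control.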

[15] = Cell Viability - LYMP2-008 (AID 980); note: nearly all actives have a fitted effect of over 60% in size
In short: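 Luminescent ATP read-out (CellTiter-Glo, 30 min RT) after 24 hr compound exposure at 37 C of human lymphoblastoid cells in complete medium. Decrease in ATP taken as cytotoxicity; AC50 derived by standard Hill fit of qHTS concentration-response data.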

[16] = Cell Viability - LYMP2-010 (AID 981)
In short: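 qHTS cytotoxicity, 1536-well: 2500 cells/well, 5 hr settle, 24 hr compound at 37 C, CellTiter-Glo 30 min RT, luminescence read. Decrease in ATP = toxicity; AC50 via standard Hill equation. Positive control tetraoctylammonium bromide.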

[17] = Cell Viability - LYMP2-012 (AID 982)
[18] = Cell Viability - LYMP2-014 (AID 983); note: series mostly up to about 92 µM; nearly all actives have a fitted effect of over 50% in size
In short: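 2500 cells/well, 5 hr 37 C; cpd 24 hr 37 C, complete medium; CellTiter-Glo 30 min RT, luminescence; ATP loss = toxicity; AC50 via Hill eqn; tetraoctylammonium bromide positive control.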

[19] = Cell Viability - LYMP2-016 (AID 984)
In short: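 Acute toxicity in a Coriell human lymphoblastoid line is scored as loss of intracellular ATP over 24 h of treatment in complete medium. CellTiter-Glo signal is fitted across concentrations with the Hill equation to give AC50.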

[20] = Cell Viability - LYMP2-018 (AID 985); note: nearly all actives have a fitted effect of over 50% in size; note: potency is the fitted concentration of half-maximal effect
In short: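 2500 cells/well; 5 hr 37 C; cmpd 24 hr 37 C, complete medium; CellTiter-Glo 30 min RT; luminescence. Tetraoctylammonium bromide positive control. AC50 via Hill fit.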

SMILES	outcome [1]	outcome [2]	outcome [3]	outcome [4]	outcome [5]	outcome [6]	outcome [7]	outcome [8]	outcome [9]	outcome [10]	outcome [11]	outcome [12]	outcome [13]	outcome [14]	outcome [15]	outcome [16]	outcome [17]	outcome [18]	outcome [19]	Potency [20]
C=C[C@H]1CN2CC[C@H]1C[C@@H]2[C@@H](O)c1ccnc2ccc(OC)cc12	inactive	inactive	inactive	inactive	inactive	inactive	inactive	inactive	inactive	inactive	inactive	inactive	inactive	inactive	inactive	inactive	inactive	inactive	inactive	–
CCCCC(CC)COC(=O)c1ccc(N(C)C)cc1 (configuration not stated)	inactive	inactive	inactive	inactive	inactive	inactive	inactive	inactive	inactive	inactive	inactive	inactive	inactive	inactive	inactive	inactive	inactive	inactive	inactive	inactive
COc1ccc(C(=O)c2ccccc2)c(O)c1	inactive	inactive	inactive	inactive	inactive	inactive	inactive	inactive	inactive	inactive	inactive	inactive	inactive	inactive	inactive	inactive	inactive	inactive	inactive	inactive
CCCN(CCC)S(=O)(=O)c1ccc(C(=O)O)cc1	inactive	inactive	inactive	inactive	inactive	inactive	inactive	inactive	inactive	inactive	inactive	inactive	inactive	inactive	inactive	inactive	inactive	inactive	inactive	inactive
CCOc1ccccc1C(N)=O	inactive	inactive	inactive	inactive	inactive	inactive	inactive	inactive	inactive	inactive	inactive	inactive	inactive	inactive	inactive	inactive	inactive	inactive	inactive	inactive
C/C=C/c1ccc(O)c(OC)c1	inactive	inactive	inactive	inactive	inactive	inactive	inactive	inactive	inactive	inactive	inactive	inactive	inactive	inactive	inactive	inactive	inactive	inactive	inactive	inactive
NC(=O)c1ccccc1O	inactive	inactive	inactive	inactive	inactive	inactive	inactive	inactive	inactive	inactive	inactive	inactive	inactive	inactive	inactive	inactive	inactive	inactive	inactive	inactive
NCCNc1cccc2ccccc12	inactive	–	inactive	inactive	inactive	inactive	inactive	inactive	inactive	inactive	inactive	inactive	inactive	inactive	inactive	inactive	inactive	inactive	inactive	inactive
Oc1c(Cl)cc(Cl)c(Cl)c1Cc1c(O)c(Cl)cc(Cl)c1Cl	–	–	–	–	–	–	–	–	–	–	–	–	–	–	–	–	–	–	–	25.1 µM (active)
COc1cc([C@H]2Oc3cc([C@H]4Oc5cc(O)cc(O)c5C(=O)[C@@H]4O)ccc3O[C@@H]2CO)ccc1O	inactive	inactive	inactive	inactive	inactive	inactive	inactive	inactive	inactive	inactive	inactive	inactive	inactive	inactive	inactive	inactive	inactive	inactive	inactive	inactive
O=C(O)c1ccc(S(=O)(=O)N(Cl)Cl)cc1	inactive	inactive	inactive	inactive	inactive	inactive	inactive	inactive	inactive	inactive	inactive	inactive	inactive	inactive	inactive	inactive	inactive	inactive	inactive	inactive
OC[C@H]1O[C@@H]2O[C@H]3[C@H](O)[C@@H](O)[C@@H](O[C@H]4[C@H](O)[C@@H](O)[C@@H](O[C@H]5[C@H](O)[C@@H](O)[C@@H](O[C@H]6[C@H](O)[C@@H](O)[C@@H](O[C@H]7[C@H](O)[C@@H](O)[C@@H](O[C@H]8[C@H](O)[C@@H](O)[C@@H](O[C@H]1[C@H](O)[C@H]2O)O[C@@H]8CO)O[C@@H]7CO)O[C@@H]6CO)O[C@@H]5CO)O[C@@H]4CO)O[C@@H]3CO	inactive	–	inactive	inactive	inactive	inactive	inactive	inactive	inactive	inactive	inactive	inactive	inactive	inactive	inactive	inactive	inactive	inactive	inactive	inactive
CCOc1ccc(NC(C)=O)cc1	inactive	inactive	inactive	inactive	inactive	inactive	inactive	inactive	inactive	inactive	inactive	inactive	inactive	inactive	inactive	inactive	inactive	inactive	inactive	inactive
COc1ccc(C(Cl)=C(c2ccc(OC)cc2)c2ccc(OC)cc2)cc1	inactive	–	inactive	inactive	inactive	inactive	inactive	inactive	inactive	inactive	inactive	inactive	inactive	inactive	inactive	inactive	inactive	inactive	inactive	inactive
